# Laboratory results published in the supplement of paper PMC7156485.
# Values without a mark were called inactive.
# Tested on: HCC1569
# Assay: H1.0 immunofluorescence intensity relative to DMSO (% of DMSO); higher = stronger H1.0 induction, active = 140 or more
# Settings: concentration: 10 µM; 24 h
# In short: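 Cells were seeded at 800 per well in 384-well plates with RPMI containing 10% FBS; both HCC1569 and TDF lines were used. Compounds were added at 10 µM for 24 h at 37 °C, in triplicate, before fixation in 3.7% formaldehyde and staining with a rabbit anti-H1.0 antibody, an AlexaFluor 647 secondary and DAPI. H1.0 nuclear intensity or cell number is reported as percent of the plate control using the median of replicates, and HCC1569 values were smoothed for positional effects.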
# 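Note: TDF is a line of transformed human dermal fibroblasts of mesenchymal origin.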
row,SMILES,H1.0 immunofluorescence intensity
1,COc1cc(/C=C/C(=O)CC(=O)/C=C/c2ccc(O)cc2)ccc1O,161 (active)
2,CCCCOc1cc(CC2CNC(=O)N2)ccc1OC (stereo not drawn),86.2
3,CCOC(=O)C1=CC2(CC)CCCN3CCc4c(n1c1ccccc41)C32 (stereo not drawn) [Vinpocetine],98.8
4,N[C@H](CCC(=O)NCS(=O)(=O)O)C(=O)O [gamma-D-Glutamylaminomethylsulfonic acid],93.6
5,COc1cc2c(cc1OC)C1C(=O)c3ccc4c(c3OC1CO2)C=CC(C)(C)O4 (stereo not drawn) [Degeulin],121
6,Cc1ccc(S(=O)(=O)NC(=O)NN2CCCCCC2)cc1 [Tolazamide],102
7,COc1cc2c(cc1OC)C(c1ccccc1)CN(C)CC2.O=C(O)C=CC(=O)O (stereo not drawn),92.5
8,CCCC1CC(C(=O)NC(C(C)O)C2OC(SC)C(O)C(O)C2O)N(C)C1 (stereo not drawn) [Lincomycin],93
9,O=c1cc(N2CCOCC2)nc2c3ccccc3ccn12,111
10,"CN(C)C(=S)NN=C(c1ccccn1)c1ccccn1 [(Z)-di(2-pyridinyl)methanone N,N-dimethylthiosemicarbazone]",106
11,CCCCc1nc(Cl)c(CO)n1Cc1ccc(-c2ccccc2-c2nnn[n-]2)cc1.[K+] [Losartan potassium],102
12,O=c1cc(-c2ccccc2)oc2cc(O)cc(O)c12 [Chrysine],92.7
13,CC1OC(OCC2OC(Oc3cc(O)c4c(c3)OC(c3ccc(O)cc3)CC4=O)C(O)C(O)C2O)C(O)C(O)C1O (stereo not drawn) [Narirutin],80.9
